Measurements from PubChem BioAssay AID1053180 (Broad Institute, 2014).
Out of some 9,600 compounds screened, about 20 (0.2%) were called active.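 How the source made its calls: active means highest normalized replicate activity of 15 or more, or at least half the replicates reach 15 or more; inactive means neither condition met.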 What follows is part of a selection rich in actives, with near analogues and random picks from the rest.

test: activators of Pax4 gene expression, primary screen, RT-PCR, mouse alpha TC1 cells, single point (AID 1053180); settings: Pax4 mRNA qPCR, 6 days, at 10 µM, active compounds read high, 100% = Pax4 plasmid added at qPCR;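 further: Pax4 Ct normalized to GAPDH with activation seen as lower delta delta Ct; plate controls were plate neutral control wells for no effect and Pax4 plasmid positive control for full effect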

| Compound | activation |
| --- | --- |
| C[C@H]1CN([C@@H](C)CO)C(=O)Cc2cc(NS(=O)(=O)c3ccc(Cl)cc3)ccc2O[C@H]1CN(C)C(=O)Nc1ccc(C(F)(F)F)cc1 | -0.003% (inactive) |
| COCC(=O)N1[C@H](CO)[C@@H]2c3ccccc3N(C)C[C@@H]21 | 0.0025% (inactive) |
| COc1ccc(S(=O)(=O)Nc2ccc3c(c2)CC(=O)N([C@H](C)CO)C[C@@H](C)[C@@H](CN(C)Cc2ccc(C(=O)Nc4ccccc4N)cc2)O3)cc1 | 0.03% (inactive) |
| COc1ccc(S(=O)(=O)Nc2ccc3c(c2)CC(=O)N([C@H](C)CO)C[C@H](C)[C@H](CN(C)Cc2ccc(C(=O)Nc4ccccc4N)cc2)O3)cc1 | 15.1% (active) |
| c1cc(-c2ccc(C3[C@@H]4CN(Cc5nccs5)C[C@H]3N4)cc2)ccn1 (some centres undefined) | 0.0255% (inactive) |
| CN1c2ccc(-c3ccc(C#N)cc3)cc2[C@H]2[C@H](CCN2S(=O)(=O)c2ccc(F)cc2)[C@@H]1CO | 0.036% (inactive) |
| O=C(CN1CCOCC1)N1CC[C@@H]2[C@@H](CO)Nc3ccc(-c4ccccc4F)cc3[C@@H]21 | 0.001% (inactive) |
| C[C@@H]1CCCCO[C@H](CN(C)C(=O)c2ccncc2)[C@H](C)CN([C@H](C)CO)C(=O)c2cc(NS(=O)(=O)c3cccs3)ccc2O1 | 0.001% (inactive) |
| COc1ccc2c3c(n(C)c2c1)[C@@H](CO)NCC31CCN(CC2CCCCC2)CC1 | 0.027% (inactive) |
| O=C(C[C@@H]1CC[C@H](NC(=O)c2ccc3c(c2)OCO3)[C@@H](CO)O1)NCc1ccc(Oc2ccccc2)cc1 | 0.006% (inactive) |
| CC(C)[C@H]1COCn2nncc2CC[C@H](C)C(=O)N1 | 0.0005% (inactive) |
| C[C@H]1CN([C@@H](C)CO)C(=O)c2cccc(NC(=O)c3cnccn3)c2O[C@@H]1CN(C)C(=O)NC1CCCCC1 | 0.0055% (inactive) |
| C/C=C/c1ccc([C@@H]2[C@H](CO)N3CCCCN(S(=O)(=O)c4ccc(OC)cc4)C[C@@H]23)cc1 | 0.0005% (inactive) |
| C/C=C/c1ccc([C@H]2[C@@H](CO)N3C(=O)CN(Cc4ccc(F)cc4)C[C@@H]23)cc1 | 86.9% (active) |
| O=C1CN(S(=O)(=O)c2cccc(F)c2)C[C@@H]2[C@@H](c3ccc(C4=CCCC4)cc3)[C@H](CO)N12 | 0.006% (inactive) |
| O=C(C1CCOCC1)N1CC(=O)N2[C@H](C1)[C@@H](c1ccc(-c3cccnc3)cc1)[C@@H]2CO | 0% (inactive) |
| CN1CCN(C(=O)C[C@H]2C[C@H]3c4cc(NS(C)(=O)=O)ccc4O[C@H]3[C@H](CO)O2)CC1 | 0% (inactive) |
| O=C(C[C@@H]1CC[C@@H]2[C@H](COC[C@@H](O)CN2CCC(F)(F)F)O1)NCc1ccc2c(c1)OCO2 | -0.005% (inactive) |
| CO[C@@H]1CN(C)C(=O)c2ccc(NC(=O)c3ccccc3F)cc2OC[C@H](C)N(C)C[C@H]1C | 0.0025% (inactive) |
